Read-out in experiment [1]: Tissue Factor, F3 (gene 2152)
As to the kind of experiment: BSK_CASM3C_TissueFactor: BioMAP Diversity Plus: CASM3C Assay for Tissue Factor Biomarker Activity (AID 2283052).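 Also: cell surface tissue factor protein level read by ELISA.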 The following applies: primary human coronary artery smooth muscle cells; actives raise or lower the signal.

Read-out in experiment [2]: Interferon-gamma inducible Protein 10 (IP10), CXCL10 (gene 3627)
Put plainly: BSK_hDFCGF_IP10: BioMAP Diversity Plus: hDFCGF Assay for Interferon-gamma inducible Protein 10 (IP10) Biomarker Activity (AID 2283053). Particulars: primary human foreskin fibroblasts; actives raise or lower the signal. In outline:
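Cells: human dermal foreskin fibroblasts. Exposure: 24 h post-dosing. Detection: IP-10 ELISA, with values expressed against DMSO controls and fitted in both directions.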

Read-out in experiment [3]: Urokinase-type plasminogen activator receptor (uPAR), PLAUR (gene 5329)
As to the kind of experiment: BSK_CASM3C_uPAR: BioMAP Diversity Plus: CASM3C Assay for Urokinase-type plasminogen activator receptor (uPAR) Biomarker Activity (AID 2283054).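 Also: cell-surface uPAR protein level quantified by ELISA.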 Particulars: primary human coronary artery smooth muscle cells; actives raise or lower the signal.

Read-out in experiment [4]: Vascular cell adhesion molecule 1 (VCAM1), VCAM1 (gene 7412)
Put plainly: BSK_CASM3C_VCAM1: BioMAP Diversity Plus: CASM3C Assay for Vascular cell adhesion molecule 1 (VCAM1) Biomarker Activity (AID 2283055).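 Also: VCAM-1 protein level quantified by ELISA on the cells.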 The following applies: primary human coronary artery smooth muscle cells; actives raise or lower the signal.

Read-out in experiment [5]: Collagen III, COL3A1 (gene 1281)
Put plainly: BSK_hDFCGF_CollagenIII: BioMAP Diversity Plus: hDFCGF Assay for Collagen III Biomarker Activity (AID 2283056). Particulars: primary human foreskin fibroblasts; actives raise or lower the signal. The procedure, abridged:
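Response relative to DMSO, fitted in both directions, reflects ELISA-measured collagen III in human primary skin fibroblasts 24 h after compound addition.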

Read-out in experiment [6]: Epidermal growth factor receptor (EGFR), EGFR (gene 1956)
Put plainly: BSK_hDFCGF_EGFR: BioMAP Diversity Plus: hDFCGF Assay for Epidermal growth factor receptor (EGFR) Biomarker Activity (AID 2283057). The following applies: primary human foreskin fibroblasts; actives raise or lower the signal. In outline:
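Dosing human primary skin fibroblasts, then measuring surface EGFR by ELISA at 24 h, gives the endpoint; gains and losses relative to DMSO were fitted in both directions.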

Read-out in experiment [7]: Interleukin-8 (IL8), CXCL8 (gene 3576)
As to the kind of experiment: BSK_hDFCGF_IL8: BioMAP Diversity Plus: hDFCGF Assay for Interleukin-8 (IL8) Biomarker Activity (AID 2283058). The following applies: primary human foreskin fibroblasts; actives raise or lower the signal. In outline: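 Fibroblast monolayers (human foreskin, hDFCGF) received test chemical for 24 h before ELISA detection of IL-8; either increases or decreases relative to DMSO count as activity.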

The nature of experiment [8]: BSK_hDFCGF_Proliferation: Cell Proliferation Assessment in the BioMAP Diversity Plus: hDFCGF Assay (AID 2283059).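 Also: curves fitted for both rise and fall of signal versus DMSO baseline.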 The following applies: primary human foreskin fibroblasts. In outline:
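Sub-confluent human foreskin fibroblast cultures receive test chemical […]. Relative cell number is quantified by sulforhodamine B staining (0.1%, after 10% TCA fixation) at 560 nm, with bidirectional fitting referenced to DMSO.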

Read-out in experiment [9]: Macrophage colony-stimulating factor (MCSF), CSF1 (gene 1435)
As to the kind of experiment: BSK_hDFCGF_MCSF: BioMAP Diversity Plus: hDFCGF Assay for Macrophage colony-stimulating factor (MCSF) Biomarker Activity (AID 2283060). The following applies: primary human foreskin fibroblasts; actives raise or lower the signal. The procedure, abridged: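 fibroblasts (human foreskin, primary), 24 h post-dose; M-CSF by ELISA; bidirectional fit, DMSO = baseline.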

A short description of experiment [10]: BSK_hDFCGF_SRB: Viability Assessment in the BioMAP Diversity Plus: hDFCGF Assay (AID 2283061).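 Also: cells exposed to compound for 24 h before the read.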 Particulars: primary human foreskin fibroblasts. The procedure, abridged: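 SRB-based viability read on primary human skin fibroblasts at 24 h: TCA fixation, 0.1% dye, 560 nm. Gain or loss of signal is fitted against the DMSO negative control.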
Read-out in experiment [11]: TIMP metallopeptidase inhibitor 1 (TIMP1), TIMP1 (gene 7076)
As to the kind of experiment: BSK_hDFCGF_TIMP1: BioMAP Diversity Plus: hDFCGF Assay for TIMP metallopeptidase inhibitor 1 (TIMP1) Biomarker Activity (AID 2283062). The following applies: primary human foreskin fibroblasts; actives raise or lower the signal. In outline: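 Bidirectional curve fitting against DMSO baseline yielded this endpoint, based on ELISA detection of TIMP-1 in primary human foreskin fibroblasts exposed to compound for 24 h.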

Read-out in experiment [12]: Monokine induced gamma interferon (MIG), CXCL9 (gene 4283)
As to the kind of experiment: BSK_hDFCGF_MIG: BioMAP Diversity Plus: hDFCGF Assay for Monokine induced gamma interferon (MIG) Biomarker Activity (AID 2283063). The following applies: primary human foreskin fibroblasts; actives raise or lower the signal. The procedure, abridged:
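Endpoint derived by bidirectional fitting relative to DMSO; MIG quantified via ELISA in primary human foreskin fibroblasts harvested 24 h after dosing.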

Read-out in experiment [13]: Matrix Metallopeptidase 1 (MMP1), MMP1 (gene 4312)
Put plainly: BSK_hDFCGF_MMP1: BioMAP Diversity Plus: hDFCGF Assay for Matrix Metallopeptidase 1 (MMP1) Biomarker Activity (AID 2283064). Particulars: primary human foreskin fibroblasts; actives raise or lower the signal. In outline: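 ELISA read-out of MMP1 from human foreskin fibroblasts (primary skin cells), 24 h post-dose. Gain or loss of signal was fitted bidirectionally versus DMSO negative control; cytotoxicity was checked by SRB in parallel cultures.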

Read-out in experiment [14]: Vascular cell adhesion molecule 1 (VCAM1), VCAM1 (gene 7412)
Put plainly: BSK_hDFCGF_VCAM1: BioMAP Diversity Plus: hDFCGF Assay for Vascular cell adhesion molecule 1 (VCAM1) Biomarker Activity (AID 2283065).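 As to AC50: VCAM-1 protein level quantified by ELISA after 24 h chemical exposure.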 Particulars: primary human foreskin fibroblasts; actives raise or lower the signal. The procedure, abridged:
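Measured after 24 h chemical treatment of primary human skin fibroblasts, VCAM-1 was detected by ELISA and concentration-response analysed in both directions versus DMSO vehicle.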

Read-out in experiment [15]: Plasminogen activator inhibitor-1 (PAI1), SERPINE1 (gene 5054)
As to the kind of experiment: BSK_hDFCGF_PAI1: BioMAP Diversity Plus: hDFCGF Assay for Plasminogen activator inhibitor-1 (PAI1) Biomarker Activity (AID 2283066). The following applies: primary human foreskin fibroblasts; actives raise or lower the signal. In outline: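 Fibroblasts from human foreskin were treated with test chemical. After 24 h, PAI-1 was measured by ELISA. Activity was fitted in both directions relative to DMSO.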

Read-out in experiment [16]: Intercellular Adhesion Molecule 1 (ICAM1), ICAM1 (gene 3383)
Put plainly: BSK_KF3CT_ICAM1: BioMAP Diversity Plus: KF3CT Assay for Intercellular Adhesion Molecule 1 (ICAM1) Biomarker Activity (AID 2283067). The following applies: primary human keratinocytes with fibroblasts; actives raise or lower the signal. The procedure, abridged:
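Bidirectional curve fitting against a DMSO baseline was applied to ICAM-1 ELISA signal from primary human skin co-cultures harvested 24 h after treatment, with SRB staining of parallel wells for overt cytotoxicity.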

Read-out in experiment [17]: Interferon-gamma inducible Protein 10 (IP10), CXCL10 (gene 3627)
Put plainly: BSK_KF3CT_IP10: BioMAP Diversity Plus: KF3CT Assay for Interferon-gamma inducible Protein 10 (IP10) Biomarker Activity (AID 2283068). Particulars: primary human keratinocytes with fibroblasts; actives raise or lower the signal. In outline: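 ELISA read-out of IP-10 after 24 h chemical dosing of human skin primary co-culture (keratinocytes, foreskin fibroblasts). Gain or loss of signal relative to DMSO, bidirectional curve fit.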

Experiment [18] is described as follows: BSK_KF3CT_SRB: Viability Assessment in the BioMAP Diversity Plus: KF3CT Assay (AID 2283069).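 Also: total protein by sulforhodamine B staining as a cytotoxicity measure; fitted for both signal gain and loss against DMSO baseline.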 Particulars: primary human keratinocytes with fibroblasts. The procedure, abridged: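 SRB read-out at 560 nm (0.1% stain, TCA-fixed cells) gauges overt cytotoxicity in a human skin keratinocyte–fibroblast co-culture 24 h post-dosing. Signal change was fitted bidirectionally relative to DMSO control.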

Read-out in experiment [19]: Interleukin-1 alpha (IL1a), IL1A (gene 3552)
As to the kind of experiment: BSK_KF3CT_IL1a: BioMAP Diversity Plus: KF3CT Assay for Interleukin-1 alpha (IL1a) Biomarker Activity (AID 2283070). The following applies: primary human keratinocytes with fibroblasts; actives raise or lower the signal. In outline:
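Primary skin co-culture (keratinocytes, foreskin fibroblasts), 24 h exposure; ELISA for IL-1a; bidirectional curve fit vs DMSO.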

Read-out in experiment [20]: TIMP metallopeptidase inhibitor 2 (TIMP2), TIMP2 (gene 7077)
As to the kind of experiment: BSK_KF3CT_TIMP2: BioMAP Diversity Plus: KF3CT Assay for TIMP metallopeptidase inhibitor 2 (TIMP2) Biomarker Activity (AID 2283071). The following applies: primary human keratinocytes with fibroblasts; actives raise or lower the signal. The procedure, abridged:
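Chemicals were dosed onto human skin primary co-cultures of keratinocytes and foreskin fibroblasts, and TIMP-2 was measured by ELISA after 24 hours. Activity in either direction was fitted relative to DMSO.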

The structures appear in SMILES notation. Active and inactive are the calls of the source. The calls were made as follows: active = hit-call score of the fitted dose curve at least 0.9, where 1 is the maximum; inactive = score below 0.9.

What is called AC50 is the midpoint of the concentration-response curve, whichever way the signal moves.

Turning to `OC(c1ccc(Cl)cc1)(c1ccc(Cl)cc1)C(Cl)(Cl)Cl`, the result in experiment [1] and in experiment [6] was inactive. Besides, the concentration at half-maximal activity (AC50) is 9.87 µM (active) in experiment [2]; 32.9 µM (active) in experiment [3]; 27.2 µM (active) in [4]; 10.3 µM (active) in experiment [5]; 11 µM (active) in experiment [7]; 10 µM (active) in [8]. Besides, the concentration at half-maximal activity (AC50) was 8.17 µM (active) in [9]; 10.5 µM (active) in experiment [10]; 11.4 µM (active) in experiment [11]; 10.1 µM (active) in experiment [12]; 11 µM (active) in [13]; 8.87 µM (active) in experiment [14]. Also, the AC50 in [15] is 11 µM (active); in [16], 11.6 µM (active); in experiment [17], 9.49 µM (active); in experiment [18], 6.45 µM (active); in experiment [19] it was 8.05 µM (active); in [20] it was 9.48 µM (active).

Turning to `COCC(=O)N(c1c(C)cccc1C)C(C)C(=O)OC` (stereo not given), the result in [1], in experiment [2], in experiment [3], in experiment [4], in experiment [5] and in experiment [6] was inactive. Moreover, the result in experiment [7], in [8], in experiment [9], in [10], in experiment [11] and in experiment [12] was inactive. The result in experiment [13], in experiment [14], in [15], in experiment [16], in [17] and in experiment [18] was inactive. Besides, the result in experiment [19] and in [20] was inactive.

As to `CC(C)NC(=O)N1CC(=O)N(c2cc(Cl)cc(Cl)c2)C1=O`, the outcome in experiment [1], in experiment [2], in experiment [3], in [4], in [6] and in experiment [7] was inactive. Moreover, the result in experiment [8], in experiment [9], in experiment [10], in [11], in experiment [12] and in [14] was inactive. Moreover, the outcome in experiment [15], in experiment [16], in experiment [17], in [18], in [19] and in [20] was inactive. Besides, the AC50 in experiment [5] was 0.702 µM (active); in experiment [13], 0.148 µM (active).

Turning to `Nc1c(Cl)c(F)nc(OCC(=O)O)c1Cl`, the outcome in experiment [1], in [2], in [3], in [4], in [5] and in experiment [6] was inactive. Besides, the result in [7], in [8], in experiment [9], in experiment [10], in [11] and in experiment [12] was inactive. Besides, the result in [13], in experiment [14], in [15], in [16], in experiment [17] and in [18] was inactive. The result in [19] and in experiment [20] was inactive.

As to `COC(=O)N(C(=O)N1CO[C@@]2(C(=O)OC)Cc3cc(Cl)ccc3C2=N1)c1ccc(OC(F)(F)F)cc1`, the outcome in experiment [1], in experiment [3], in experiment [4], in experiment [5], in [6] and in experiment [7] was inactive. The result in experiment [9], in experiment [11], in experiment [12], in [13], in experiment [14] and in [16] was inactive. In addition, the result in experiment [18], in [19] and in experiment [20] was inactive. The AC50 in experiment [2] was 13.5 µM (active); in [8], 7.63 µM (active); in experiment [10], 3.65 µM (active); in experiment [15] it was 5.54 µM (active); in experiment [17], 13.3 µM (active).

With `CS(=O)(=O)c1ccc(C(=O)C2C(=O)CCCC2=O)c([N+](=O)[O-])c1`, the result in experiment [1], in experiment [2], in experiment [3], in [4], in [5] and in experiment [6] was inactive. Moreover, the outcome in experiment [7], in experiment [8], in [9], in experiment [10], in [11] and in experiment [12] was inactive. For the same compound, the outcome in experiment [13], in experiment [14], in [15], in [16], in experiment [17] and in [18] was inactive. Further, the outcome in experiment [19] and in experiment [20] was inactive.

Source of the values: PubChem BioAssay (EPA / NIEHS).
